Results filed as inconclusive are left out. Where a call stands in place of a potency, no number is given. Active and inactive are the calls of the source. Calls follow the shape of the dose curve; as a rule, active = well fitted inhibition curve with a large enough effect; inconclusive = small, poorly fitted or top-dose-only effect; inactive = flat fitted curve, though single readings scatter.
Potency is read from the fitted curve at half-maximal effect.

One assay concerns N140. The assay can be described thus: qHTS profiling for inhibitors of Plasmodium falciparum proliferation (AID 504749). Also: nearly all actives have a fitted effect of over 60% in size. The note with it: P. falciparum in erythrocytes, SYBR Green DNA, 72 h; series mostly up to 28.7 µM. Put shortly: (§1)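 P. falciparum-infected erythrocytes (0.3% parasitemia, 2.5% hematocrit final) were exposed to compounds for 72 h at 37 C in 5% CO2, then lysed with SYBR Green buffer overnight at room temperature; parasite DNA fluorescence was normalized to artemisinin and DMSO controls.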
Background: Quantitative high-throughput screening tests each substance at several concentrations.
`COc1cc2c(cc1OC)[C@@H](Cc1cc(OC)c(OC)c(OC)c1)[N+](C)(CCCOC(=O)CC/C=C/CCC(=O)OCCC[N+]1(C)CCc3cc(OC)c(OC)cc3[C@H]1Cc1cc(OC)c(OC)c(OC)c1)CC2` (stereo partly drawn): the Potency entry is “inactive”.
On the same count and under the same terms, then `Cc1ncc(COP(=O)(O)O)c(CN)c1O`, with “inactive”; and `C[C@H](N)C(=O)N[C@@H](C)P(=O)(O)O`, with “inactive”.
On to `CO[C@H]1C[C@@H]2CC[C@@H](C)[C@@](O)(O2)C(=O)C(=O)N2CCCC[C@H]2C(=O)O[C@H]([C@H](C)C[C@@H]2CC[C@@H](OC(=O)C(C)(CO)CO)[C@H](OC)C2)CC(=O)[C@H](C)/C=C(\C)[C@@H](O)[C@@H](OC)C(=O)[C@H](C)C[C@H](C)/C=C/C=C/C=C/1C`, for which the Potency result was “inactive”.
Regarding `CC1=C(/C=C/C(C)=C/C=C/C(C)=C/C(=O)Oc2c(C)c(C)c3c(c2C)CC[C@@](C)(CCC[C@H](C)CCC[C@H](C)CCCC(C)C)O3)C(C)(C)CCC1`, the Potency result was “inactive”.
The same measure, in the same setting: then `CCCCCCCCCCCCCC(=O)OCC(COP(=O)([O-])OCC[N+](C)(C)C)OC(=O)CCCCCCCCCCCCC` (stereo not drawn), with “inactive”.
Still for that read-out and setting: then `CC(C)c1ncc([N+](=O)[O-])n1C`, with “inactive”.
For the molecule `NC(=O)[C@@H]1CCCN1C(=O)[C@H](Cc1cnc[nH]1)NC(=O)[C@@H]1CCC(=O)N1`, the Potency entry was “inactive”.
Same read-out and setting: as for `Cc1ccccn1`, the entry is “inactive”.
Turning to `Nc1nccs1`, the Potency entry was “inactive”.
The same measure, in the same setting: as for `O=C(NCCNCC(O)COc1ccc(O)cc1)N1CCOCC1` (stereo not drawn), the entry is “inactive”.
Take `CC(C)CCC[C@@H](C)[C@H]1CC[C@H]2[C@@H]3CC=C4C[C@@H](O)CC[C@]4(C)[C@H]3CC[C@]12C`: the Potency entry is “inactive”.
Still for that read-out and setting: as for `CS(=O)(=O)OCC(O)C(O)COS(C)(=O)=O` (stereo not drawn), the entry is “inactive”; as for `NCC[C@H](O)C(=O)N[C@@H]1C[C@H](N)[C@@H](O[C@H]2O[C@H](CN)CC[C@H]2N)[C@H](O)[C@H]1O[C@H]1O[C@H](CO)[C@@H](O)[C@H](N)[C@H]1O`, “inactive”; as for `OCC(O)CO`, “inactive”.
Turning to `CCOc1ccc(NC(=S)Nc2ccc(OCC)cc2)cc1`, the Potency result is “inactive”.
The same measure, in the same setting: then `CCOC(=O)c1cc(-c2ccccc2)nc2ccc(C)cc12`, with “inactive”; and `OCl`, with “inactive”; and `CCc1ncnc2cc(OC)c(OC)cc12`, with “inactive”.

For a further assay, the system named is P93_24. Described as above. The note with it: P. falciparum in erythrocytes, SYBR Green DNA, 72 h; series mostly up to 28.7 µM. Put shortly:
as §1
For the molecule `S=C=Nc1ccc(N=C=S)cc1`, the Potency entry is “inactive”.
The same measure, in the same setting: then `N=C(N)n1cccn1`, with “inactive”; and `Cc1cccc(C)c1NC(=O)NC1=CCCN1C`, with “inactive”; and `Cc1cc(-c2ccc(N=Nc3ccc4c(S(=O)(=O)O)cc(S(=O)(=O)O)c(N)c4c3O)c(C)c2)ccc1N=Nc1ccc2c(S(=O)(=O)O)cc(S(=O)(=O)O)c(N)c2c1O`, with “inactive”.
For `O=P(O)(O)O`, the Potency entry is “inactive”.
The same measure, in the same setting: as for `CN(CCO)CC(O)Cn1cnc2c1c(=O)n(C)c(=O)n2C` (stereo not drawn) (tested in a mixture with another compound), the entry is “inactive”; as for `O=C(O)Cc1cc(I)c(Oc2ccc(O)c(I)c2)c(I)c1`, “inactive”; as for `COC1=C(OC)C(=O)C(C/C=C(\C)CC/C=C(\C)CC/C=C(\C)CC/C=C(\C)CC/C=C(\C)CC/C=C(\C)CC/C=C(\C)CC/C=C(\C)CC/C=C(\C)CCC=C(C)C)=C(C)C1=O`, “inactive”.
On the same count and under the same terms, then `CN=C1C=CC(=C(c2ccc(N(C)C)cc2)c2ccc(N(C)C)cc2)C=C1`, with 891 nM (active); and `CCOc1ccc(S(=O)(=O)O)c2cccnc12`, with “inactive”; and `FC(F)(F)COCC(F)(F)F`, with “inactive”.
On the same count and under the same terms, as for `O=C(O)[C@H]1C(=CCO)O[C@H]2CC(=O)N12`, the entry is “inactive”; as for `CC1CC(O)CC(C)(C)C1` (stereo not drawn), “inactive”.
Take `Cc1ncc(C[n+]2csc(CCOP(=O)(O)O)c2C)c(N)n1`: the Potency entry was “inactive”.
On the same count and under the same terms, as for `CCCCO`, the entry is “inactive”; as for `CCOC(=S)SSC(=S)OCC`, “inactive”.
On the same count and under the same terms, then `N[C@H](CC(=O)O)C(=O)O`, with “inactive”; and `CCC(C(=O)NC(N)=O)c1ccccc1` (stereo not drawn), with “inactive”; and `CCN(CC)CCOC(=O)c1cccnc1`, with “inactive”.
On the same count and under the same terms, as for `NC(=S)NS(=O)(=O)c1ccc(N)cc1`, the entry is “inactive”; as for `COc1cc2c(cc1OC)[C@@H](Cc1cc(OC)c(OC)c(OC)c1)[N+](C)(CCCOC(=O)CC/C=C/CCC(=O)OCCC[N+]1(C)CCc3cc(OC)c(OC)cc3[C@H]1Cc1cc(OC)c(OC)c(OC)c1)CC2` (stereo partly drawn), “inactive”.
On to `Cc1ncc(COP(=O)(O)O)c(CN)c1O`, for which the Potency result was “inactive”.
With `C[C@H](N)C(=O)N[C@@H](C)P(=O)(O)O`, the Potency entry is “inactive”.
The same measure, in the same setting: then `CO[C@H]1C[C@@H]2CC[C@@H](C)[C@@](O)(O2)C(=O)C(=O)N2CCCC[C@H]2C(=O)O[C@H]([C@H](C)C[C@@H]2CC[C@@H](OC(=O)C(C)(CO)CO)[C@H](OC)C2)CC(=O)[C@H](C)/C=C(\C)[C@@H](O)[C@@H](OC)C(=O)[C@H](C)C[C@H](C)/C=C/C=C/C=C/1C`, with “inactive”; and `CC1=C(/C=C/C(C)=C/C=C/C(C)=C/C(=O)Oc2c(C)c(C)c3c(c2C)CC[C@@](C)(CCC[C@H](C)CCC[C@H](C)CCCC(C)C)O3)C(C)(C)CCC1`, with “inactive”.
Same read-out and setting: then `CCCCCCCCCCCCCC(=O)OCC(COP(=O)([O-])OCC[N+](C)(C)C)OC(=O)CCCCCCCCCCCCC` (stereo not drawn), with “inactive”; and `CC(C)c1ncc([N+](=O)[O-])n1C`, with “inactive”; and `NC(=O)[C@@H]1CCCN1C(=O)[C@H](Cc1cnc[nH]1)NC(=O)[C@@H]1CCC(=O)N1`, with “inactive”.
Same read-out and setting: as for `Cc1ccccn1`, the entry is “inactive”; as for `Nc1nccs1`, “inactive”; as for `O=C(NCCNCC(O)COc1ccc(O)cc1)N1CCOCC1` (stereo not drawn), “inactive”.
Take `CC(C)CCC[C@@H](C)[C@H]1CC[C@H]2[C@@H]3CC=C4C[C@@H](O)CC[C@]4(C)[C@H]3CC[C@]12C`: the Potency entry was “inactive”.
On to `CS(=O)(=O)OCC(O)C(O)COS(C)(=O)=O` (stereo not drawn), for which the Potency entry is “inactive”.
Same read-out and setting: as for `NCC[C@H](O)C(=O)N[C@@H]1C[C@H](N)[C@@H](O[C@H]2O[C@H](CN)CC[C@H]2N)[C@H](O)[C@H]1O[C@H]1O[C@H](CO)[C@@H](O)[C@H](N)[C@H]1O`, the entry is “inactive”.
The same measure, in the same setting: then `OCC(O)CO`, with “inactive”.
Still for that read-out and setting: as for `CCOc1ccc(NC(=S)Nc2ccc(OCC)cc2)cc1`, the entry is “inactive”; as for `CCOC(=O)c1cc(-c2ccccc2)nc2ccc(C)cc12`, “inactive”; as for `OCl`, “inactive”.
For `CCc1ncnc2cc(OC)c(OC)cc12`, the Potency entry was “inactive”.
